What was measured:
Settings in all cases: concentration: 1 μM, replicates: in singlicate; n = 1
[1] = system: CDK4
[2] = system: CDK5
[3] = system: CDK7
[4] = system: CDK8
[5] = system: CDK9
[6] = system: CDKL1
[7] = system: CDKL2
[8] = system: CDKL3
[9] = system: CDKL5
[10] = system: CHEK1
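Note: KINOMEscan kinase panel screen.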

Cc1cc(-c2ccc3c(c2)CC[C@@H](N[C@@H](C)c2ccccc2)C3)cnc1N.Cl [GW412617]
%Inh [1]: 26%
%Inh [2]: 4%
%Inh [3]: 0%
%Inh [4]: 14%
%Inh [5]: 0%
%Inh [6]: 0%
%Inh [7]: 18%
%Inh [8]: 0%
%Inh [9]: 0%
%Inh [10]: 14%

Cn1ccc2ncnc(Oc3cccc(C(=O)Nc4ccccc4)c3)c21
%Inh [1]: 0%
%Inh [2]: 16%
%Inh [3]: 4%
%Inh [4]: 22%
%Inh [5]: 1%
%Inh [6]: 0%
%Inh [7]: 13%
%Inh [8]: 0%
%Inh [9]: 0%
%Inh [10]: 0%

COc1cc2ncnc(Nc3ccc4nc(-c5ccccc5)[nH]c4c3)c2cc1OC.Cl [GW282450]
%Inh [1]: 20%
%Inh [2]: 0%
%Inh [3]: 0%
%Inh [4]: 0%
%Inh [5]: 0%
%Inh [6]: 1%
%Inh [7]: 7%
%Inh [8]: 0%
%Inh [9]: 1%
%Inh [10]: 0%

Nc1nc(-c2nccs2)c(-c2ccnc3ccccc23)s1 [GW693542]
%Inh [1]: 15%
%Inh [2]: 0%
%Inh [3]: 0%
%Inh [4]: 14%
%Inh [5]: 0%
%Inh [6]: 0%
%Inh [7]: 26%
%Inh [8]: 0%
%Inh [9]: 4%
%Inh [10]: 5%

O=C(Nc1n[nH]c2nc(-c3nccs3)c(Br)cc12)C1CC1 [SB-742251]
%Inh [1]: 44%
%Inh [2]: 0%
%Inh [3]: 12%
%Inh [4]: 25%
%Inh [5]: 0%
%Inh [6]: 24%
%Inh [7]: 92.3%
%Inh [8]: 0%
%Inh [9]: 0%
%Inh [10]: 0%

COc1ccc(Nc2nccc(NCCNC(=O)Nc3ccccc3F)n2)cc1 [GSK1379901]
%Inh [1]: 0%
%Inh [2]: 0%
%Inh [3]: 0%
%Inh [4]: 0%
%Inh [5]: 1%
%Inh [6]: 4%
%Inh [7]: 9%
%Inh [8]: 0%
%Inh [9]: 3%
%Inh [10]: 0%

C[C@@H]1CCCCN1c1cc(-c2ccc3c(N)n[nH]c3c2)nc(N)n1 [GSK2258759]
%Inh [1]: 21%
%Inh [2]: 0%
%Inh [3]: 0%
%Inh [4]: 20%
%Inh [5]: 0%
%Inh [6]: 6%
%Inh [7]: 6%
%Inh [8]: 0%
%Inh [9]: 0%
%Inh [10]: 0%

CS(=O)(=O)c1ccc(-c2nc3n(c2-c2ccncc2)CCC3)cc1 [SKF-105942]
%Inh [1]: 9%
%Inh [2]: 0%
%Inh [3]: 0%
%Inh [4]: 0%
%Inh [5]: 100%
%Inh [6]: 28%
%Inh [7]: 17%
%Inh [8]: 0%
%Inh [9]: 4%
%Inh [10]: 0%

Cc1c(Cn2ccn3c(=O)cc(N4CCOCC4)nc23)cccc1C(F)(F)F [GSK2289044]
%Inh [1]: 4%
%Inh [2]: 0%
%Inh [3]: 0%
%Inh [4]: 0%
%Inh [5]: 0%
%Inh [6]: 3%
%Inh [7]: 10%
%Inh [8]: 0%
%Inh [9]: 16%
%Inh [10]: 0%

O=C(O)COc1ncnc2cc(-c3ccc4[nH]ncc4c3)sc12
%Inh [1]: 0%
%Inh [2]: 45%
%Inh [3]: 30%
%Inh [4]: 4%
%Inh [5]: 0%
%Inh [6]: 11%
%Inh [7]: 0%
%Inh [8]: 13%
%Inh [9]: 17%
%Inh [10]: 0%

COc1cccc(NC(=O)NC2CCN(c3ccnc(Nc4ccc(F)cc4)n3)C2)c1 (stereo not drawn) [GSK1379721]
%Inh [1]: 0%
%Inh [2]: 0%
%Inh [3]: 0%
%Inh [4]: 61%
%Inh [5]: 14%
%Inh [6]: 5%
%Inh [7]: 61%
%Inh [8]: 0%
%Inh [9]: 7%
%Inh [10]: 2%

Cc1cccc(-c2nc(-c3ccc(S(C)(=O)=O)cc3)sc2-c2ccnc(NCCc3ccccc3)c2)c1
%Inh [1]: 0%
%Inh [2]: 9%
%Inh [3]: 2%
%Inh [4]: 15%
%Inh [5]: 1%
%Inh [6]: 14%
%Inh [7]: 13%
%Inh [8]: 10%
%Inh [9]: 23%
%Inh [10]: 0%

Cc1ccc(-c2cc(-c3c[nH]nc3-c3ccccn3)ccn2)cc1 [GW684088]
%Inh [1]: 43%
%Inh [2]: 0%
%Inh [3]: 9%
%Inh [4]: 52%
%Inh [5]: 5%
%Inh [6]: 0%
%Inh [7]: 28%
%Inh [8]: 0%
%Inh [9]: 0%
%Inh [10]: 12%

Cc1cccc(-c2nc(Nc3ccncc3)c3ccccc3n2)n1 [GW855857]
%Inh [1]: 0%
%Inh [2]: 0%
%Inh [3]: 0%
%Inh [4]: 65%
%Inh [5]: 0%
%Inh [6]: 47%
%Inh [7]: 10%
%Inh [8]: 0%
%Inh [9]: 0%
%Inh [10]: 0%

COc1ccc2nc(-c3cccc(C)n3)nc(Nc3ccncc3)c2c1 [GSK204919]
%Inh [1]: 0%
%Inh [2]: 0%
%Inh [3]: 0%
%Inh [4]: 7%
%Inh [5]: 0%
%Inh [6]: 4%
%Inh [7]: 24%
%Inh [8]: 0%
%Inh [9]: 0%
%Inh [10]: 10%

Cc1csc(-c2nc(Nc3ccncc3)c3ccccc3n2)n1 [GW869640]
%Inh [1]: 20%
%Inh [2]: 13%
%Inh [3]: 31%
%Inh [4]: 0%
%Inh [5]: 9%
%Inh [6]: 6%
%Inh [7]: 1%
%Inh [8]: 19%
%Inh [9]: 19%
%Inh [10]: 7%

CC(C)(C)c1ccc(C(=O)Nc2cn3cc(Cl)ccc3n2)cc1
%Inh [1]: 0%
%Inh [2]: 18%
%Inh [3]: 0%
%Inh [4]: 7%
%Inh [5]: 0%
%Inh [6]: 19%
%Inh [7]: 0%
%Inh [8]: 0%
%Inh [9]: 0%
%Inh [10]: 0%

CS(=O)(=O)c1ccc(-c2c(-c3ncn[nH]3)sc(N3CCOCC3)c2C#N)cc1
%Inh [1]: 1%
%Inh [2]: 38%
%Inh [3]: 31%
%Inh [4]: 18%
%Inh [5]: 6%
%Inh [6]: 22%
%Inh [7]: 7%
%Inh [8]: 13%
%Inh [9]: 0%
%Inh [10]: 0%

COC(=O)c1c(-c2ccccc2)c2cc(OC)ccc2c(=O)n1Cc1ccccc1
%Inh [1]: 0%
%Inh [2]: 11%
%Inh [3]: 15%
%Inh [4]: 7%
%Inh [5]: 9%
%Inh [6]: 3%
%Inh [7]: 13%
%Inh [8]: 12%
%Inh [9]: 0%
%Inh [10]: 0%

CN1C(=O)C(Nc2ccc(Cl)c(C(=O)O)c2)=C(c2ccc(Cl)cc2)C1=O [SB-404290]
%Inh [1]: 47%
%Inh [2]: 0%
%Inh [3]: 0%
%Inh [4]: 0%
%Inh [5]: 0%
%Inh [6]: 1%
%Inh [7]: 13%
%Inh [8]: 0%
%Inh [9]: 16%
%Inh [10]: 0%

Cl.Oc1ccc(-c2nc(-c3ccccc3)[nH]c2-c2ccncc2)cc1 [SB-428218]
%Inh [1]: 0%
%Inh [2]: 0%
%Inh [3]: 0%
%Inh [4]: 0%
%Inh [5]: 0%
%Inh [6]: 0%
%Inh [7]: 32%
%Inh [8]: 0%
%Inh [9]: 0%
%Inh [10]: 0%

COc1ccc(Nc2nccc(-c3cccc(NC(=O)c4cc5cc(F)ccc5[nH]4)c3)n2)cc1 [GSK1229782]
%Inh [1]: 48%
%Inh [2]: 1%
%Inh [3]: 4%
%Inh [4]: 56%
%Inh [5]: 0%
%Inh [6]: 12%
%Inh [7]: 30%
%Inh [8]: 0%
%Inh [9]: 0%
%Inh [10]: 0%

Cc1cccc(-c2nc(Nc3cccc(C(N)=O)c3)c3ccccc3n2)n1 [GW876019]
%Inh [1]: 0%
%Inh [2]: 0%
%Inh [3]: 8%
%Inh [4]: 36%
%Inh [5]: 0%
%Inh [6]: 36%
%Inh [7]: 13%
%Inh [8]: 0%
%Inh [9]: 1%
%Inh [10]: 0%

Cc1cc(N2Cc3ccccc3C2)nc(Nc2ccc(S(=O)(=O)N3CCOCC3)cc2)n1.Cl [GSK1669917]
%Inh [1]: 0%
%Inh [2]: 0%
%Inh [3]: 0%
%Inh [4]: 33%
%Inh [5]: 0%
%Inh [6]: 0%
%Inh [7]: 0%
%Inh [8]: 0%
%Inh [9]: 6%
%Inh [10]: 0%

CCCc1ccc(S(=O)(=O)NC2CCN(c3ccnc(Nc4ccc(F)cc4)n3)C2)cc1 (stereo not drawn) [GSK1379715]
%Inh [1]: 0%
%Inh [2]: 0%
%Inh [3]: 0%
%Inh [4]: 0%
%Inh [5]: 0%
%Inh [6]: 13%
%Inh [7]: 38%
%Inh [8]: 0%
%Inh [9]: 0%
%Inh [10]: 6%

Cc1ccc(NC(=O)Nc2cccc(Cl)c2)cc1-c1ccc(C(=O)Nc2ccncc2)cc1 [GSK1398468]
%Inh [1]: 0%
%Inh [2]: 0%
%Inh [3]: 0%
%Inh [4]: 0%
%Inh [5]: 0%
%Inh [6]: 13%
%Inh [7]: 52%
%Inh [8]: 0%
%Inh [9]: 0%
%Inh [10]: 0%

COc1cc2ncn(-c3cc(OCC4CCCO4)c(C(N)=O)s3)c2cc1OC (stereo not drawn) [GSK204607]
%Inh [1]: 13%
%Inh [2]: 0%
%Inh [3]: 4%
%Inh [4]: 32%
%Inh [5]: 0%
%Inh [6]: 11%
%Inh [7]: 1%
%Inh [8]: 0%
%Inh [9]: 0%
%Inh [10]: 0%

Cc1ccc(C(=O)Nc2ccc(Nc3ccnc4cc(-c5ccccn5)ccc34)cc2O)cc1.Cl [GW440146]
%Inh [1]: 32%
%Inh [2]: 0%
%Inh [3]: 0%
%Inh [4]: 23%
%Inh [5]: 0%
%Inh [6]: 0%
%Inh [7]: 18%
%Inh [8]: 0%
%Inh [9]: 2%
%Inh [10]: 0%

Fc1cc(Cl)ccc1Nc1ccnc2cc(I)ccc12 [GW551191]
%Inh [1]: 23%
%Inh [2]: 0%
%Inh [3]: 0%
%Inh [4]: 7%
%Inh [5]: 0%
%Inh [6]: 0%
%Inh [7]: 21%
%Inh [8]: 0%
%Inh [9]: 3%
%Inh [10]: 0%

Nc1ncnc2[nH]c(-c3ccccc3)nc12 [AH5015]
%Inh [1]: 7%
%Inh [2]: 0%
%Inh [3]: 0%
%Inh [4]: 0%
%Inh [5]: 0%
%Inh [6]: 6%
%Inh [7]: 32%
%Inh [8]: 0%
%Inh [9]: 0%
%Inh [10]: 0%

O=C(Nc1ccc2c(c1)OCO2)NC1CCN(c2ccnc(Nc3ccc(F)cc3)n2)C1 (stereo not drawn) [GSK1379724]
%Inh [1]: 0%
%Inh [2]: 0%
%Inh [3]: 0%
%Inh [4]: 33%
%Inh [5]: 0%
%Inh [6]: 0%
%Inh [7]: 49%
%Inh [8]: 0%
%Inh [9]: 3%
%Inh [10]: 0%

CC1=C(C(=O)Nc2cc3cn[nH]c3cc2F)C(c2ccc(C(F)(F)F)cc2)CC(=O)N1 (stereo not drawn) [GSK429286]
%Inh [1]: 11%
%Inh [2]: 0%
%Inh [3]: 0%
%Inh [4]: 18%
%Inh [5]: 0%
%Inh [6]: 0%
%Inh [7]: 4%
%Inh [8]: 0%
%Inh [9]: 10%
%Inh [10]: 7%

COc1ccccc1-c1ccc2c(NC(=O)C3CC3)n[nH]c2n1 [SB-711239]
%Inh [1]: 33%
%Inh [2]: 0%
%Inh [3]: 0%
%Inh [4]: 44%
%Inh [5]: 0%
%Inh [6]: 18%
%Inh [7]: 23%
%Inh [8]: 20%
%Inh [9]: 3%
%Inh [10]: 11%

CN(C)CCN(C)C(=O)c1cc(-c2ccncc2)c(-c2ccc(Cl)c(O)c2)o1.Cl.Cl [SB-710397]
%Inh [1]: 0%
%Inh [2]: 0%
%Inh [3]: 0%
%Inh [4]: 37%
%Inh [5]: 0%
%Inh [6]: 0%
%Inh [7]: 20%
%Inh [8]: 0%
%Inh [9]: 2%
%Inh [10]: 9%

Cn1ccc2ncnc(Oc3ccc(Nc4nc5ccccc5[nH]4)cc3)c21
%Inh [1]: 0%
%Inh [2]: 0%
%Inh [3]: 0%
%Inh [4]: 6%
%Inh [5]: 0%
%Inh [6]: 18%
%Inh [7]: 0%
%Inh [8]: 11%
%Inh [9]: 0%
%Inh [10]: 0%

Fc1cc(Cl)ccc1Nc1ccnc2cc(-c3ccc(CN4CCCCC4)o3)ccc12 [GW560116]
%Inh [1]: 35%
%Inh [2]: 0%
%Inh [3]: 0%
%Inh [4]: 28%
%Inh [5]: 0%
%Inh [6]: 0%
%Inh [7]: 2%
%Inh [8]: 0%
%Inh [9]: 0%
%Inh [10]: 0%

From paper PMC5540273 (PLoS ONE, 2017)
